Reference: the supplement of paper PMC3724861
The entries come from a sample that favours hits as a whole. How many sequences the whole screen found active is unknown. Unmarked numbers belong to inactive results.

The sequences below were run on T1, Caupolican (Caup) homeodomain DNA-binding domain (assay: PBM E-score (8-mer, recovered from the published 9-mer minima) (E-score (dimensionless, -0.5 to 0.5)); Drosophila protein; higher = stronger relative binding preference, active = 0.31 or more).
T1 sequence: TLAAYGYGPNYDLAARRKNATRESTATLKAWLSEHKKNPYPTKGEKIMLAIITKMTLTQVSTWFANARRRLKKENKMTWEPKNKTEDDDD
Outline: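 Caup's homeodomain DNA-binding domain (residues 214-303) was produced by in vitro transcription and translation and applied at 100 nM to custom-designed protein binding microarrays. Each value is an enrichment score giving relative binding preference for a short DNA word; higher means stronger. Published 9-mer scores were the minimum of their two constituent 8-mer scores, and the 8-mer values were recovered from those minima. A cutoff of 0.31 marks candidate binding sequences.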

Row | Sequence | PBM E-score
1 | AACTAACA | ≥ 0.339 (active)
2 | GCTGTTAA | 0.0966
3 | TAACAACA | 0.406 (active)
4 | ACCGCGTC | -0.0819
5 | AGTGGTGG | -0.0979
6 | ATGTACTG | 0.339 (active)
7 | CGTCGTTC | 0.0474
8 | ACATGCAC | 0.393 (active)
9 | CCTATGAA | -0.0468
10 | AATAGCCT | -0.0311
11 | ATTGTCAC | 0.224
12 | GGAGCCGA | -0.213
13 | CATCCTGA | 0.007
14 | GCAAGTAC | 0.176
15 | ACATAATA | 0.323 (active)
16 | CTAGTAAA | 0.211
17 | AAGCACCG | -0.0685
18 | AAACATCA | 0.279
19 | ATAACACA | 0.305
20 | GTCTTGAA | 0.0106
21 | GGATCGCA | 0.00822
22 | GATGTGTA | 0.252
23 | CTGTAATC | 0.162
24 | AAGCTCCT | -0.0876

Row | Sequence | PBM E-score
25 | CGTAACAA | 0.243
26 | CAGGGCTA | -0.125
27 | CTATTACA | 0.346 (active)
28 | GAATAGTC | -0.00141
29 | ACCATGCA | 0.0966
30 | GAACTACC | 0.0628
31 | GTAAGGAA | 0.0866
32 | TAGATGGA | 0.0256
33 | ACAAAGGA | 0.131
34 | CATCCCAC | -0.133
35 | GTTTGTTA | 0.225
36 | AAACTTGG | -0.0323
37 | CTGACAAG | 0.341 (active)
38 | AGGTACAG | 0.146
39 | AAAAACAT | 0.296
40 | CCAACATC | 0.113
41 | CGTAATGA | 0.094
42 | ATCCAATC | 0.102
43 | GGGTACAC | 0.14
44 | TTGTAAAA | 0.275
45 | CGCATGCC | -0.0847
46 | AGTACAGC | 0.167
47 | GCATGAGC | -0.0712
48 | CTTTGTCA | 0.0793

Row | Sequence | PBM E-score
49 | AACACTAA | 0.166
50 | AGATGTAA | 0.336 (active)
51 | AGCCCTTC | -0.22
52 | GCTTGTCC | 0.305
53 | CGTAAACG | -0.0383
54 | AGATCCCT | -0.128
55 | TATGTTAA | 0.314 (active)
56 | GAAAATCA | 0.141
57 | CGACAAGC | 0.224
58 | TGCACGCA | -0.0359
59 | GTTATACA | 0.329 (active)
60 | ATGTAATG | 0.37 (active)
61 | ACTCTCGC | -0.115
62 | AGCTGAGG | -0.169
63 | CCCACCTA | -0.1
64 | CATCTGCG | -0.00421
65 | GCTAGGCC | -0.238
66 | AACTTCAT | 0.108
67 | CGGTTGTA | 0.209
68 | CGAGGTCA | -0.0898
69 | AATAACAT | 0.348 (active)
70 | CCTCTGGA | -0.169
71 | CTGACAAA | 0.132
72 | AGTTCTGG | -0.0428
